SMARCA2 activ = SMARCA2 function activation, primary screen; MG213 cells, MMTV-luciferase reporter, dexamethasone, overnight; activation, % at 9.1 µM; hit rate 1% among 370,000; in the data active = activation above about 7.8%
SKN-1 inh = C. elegans SKN-1 inhibition. C. elegans VP596 Pgst-4::GFP/RFP ratio, acrylamide-induced, 24 h. inhibition, % at 21.8 µM. hit rate 0.49% among 360,000;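 active = interference check ratio from 0.5 to 1.5 plus GFP to RFP signal ratio inhibition reaching or exceeding a fixed threshold, cut at about 30% in these data, passing the limit was not always enough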
NR3A LBD binder = NR3A (human) ligand-binding domain modulation; NR3A LBD differential scanning fluorimetry, Tm shift; 0% = protein alone, 100% = glycine-bound protein; hit rate 2.5% among 340,000; Tm shift relative to glycine control, % at 25 µM;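 active = melting temperature shift of at least 10% of the positive control shift, at one fixed dose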
NadD block = blocks S. aureus nicotinate mononucleotide adenylyltransferase; inhibition, % at 20 µM; AID 602399; purified NadD enzyme, colorimetric absorbance read-out; hit rate 0.78% among 360,000; in the data active = inhibition above about 26%
Vif inh = HIV Vif inhibition | HEK293T cells, Vif self-association by quenched fluorescence, imaging, 24 h | hit rate 0.35% among 340,000 | AID 602346 | inhibition, % at 7.49 µM; in the data active = inhibition above about 50%, passing the limit was not always enough
esBAF inh = inhibitors of esBAF chromatin remodeling in mouse ES cells; Bmi1-luciferase knock-in reporter, 24 h; 100% = twice the neutral-well signal; reporter increase, % at 12.5 µM; hit rate 2% among 350,000; AID 602393; in the data active = activation above about 40%;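 note: a rise in the Bmi1 reporter signal indicates esBAF inhibition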
NadD inh conf = NadD (S. aureus) inhibition, single concentration confirmation. shares compounds with NadD block. purified S. aureus NadD, colorimetric enzyme assay. inhibition, % at 20 µM. hit rate 13% among 2,000. AID 624309; in the data active = inhibition mostly above about 42%, no sharp cut-off; inactive = mostly below about 42%
Of the large screens only hits and unclear results are named; the others gave an inactive call (follow-up assays come after a bar, where shown). Hits are enriched below; roughly 5.2% of the tested compounds scored in any of these assays.

CCC(C)n1c(NC(=O)c2ccccc2)c(C#N)c2nc3ccccc3nc21 (stereo unspecified)	NadD block 41 | NadD inh conf inactive
CCCN(C)C[C@@H]1Oc2cc(C#C[C@@H](C)O)ccc2S(=O)(=O)N([C@@H](C)CO)C[C@@H]1C	none (no result: SMARCA2 activ, SKN-1 inh, NR3A LBD binder, NadD block, Vif inh)
CC(C)C[C@H]1CN([C@@H](CC(C)C)CN2CCC[C@@H]2CN2C(=S)NC[C@@H]2Cc2ccc(O)cc2)C(=S)N1CC1CCCCC1	NadD block 29.7 (no result: NR3A LBD binder) | NadD inh conf inactive
Cc1nn(-c2ccccc2)c(N2CCCC2)c1/C=N/NC(=O)c1cccc(S(=O)(=O)Nc2ccc(Cl)cc2)c1	NR3A LBD binder 13, NadD block 53 | NadD inh conf 55
Cc1cccc(N2CCN(C(=O)c3ccc4c(c3)NC(=O)C(CSCc3cccc(F)c3)N4)CC2C)c1 (stereo unspecified)	NadD block 49.1, Vif inh 60.8 | NadD inh conf 70.0
COc1ccc(NS(=O)(=O)c2ccc(NC(=S)NC(=O)/C=C/c3ccccc3)cc2)nn1	NadD block 48 (no result: esBAF inh) | NadD inh conf 54
C#CCN(C[C@H]1[C@H](OC(=O)NCc2ccccc2F)[C@H](OC(=O)NCc2ccccc2F)C[C@H]2C(=O)N(c3ccccc3)C(=O)[C@@H]12)S(=O)(=O)c1ccc(C)cc1	NadD block 30 (no result: NR3A LBD binder) | NadD inh conf inactive
Cc1cc2nc(-c3ccc(SCC(=O)N4CCc5ccccc54)nc3)[nH]c2cc1C	NR3A LBD binder 25.2, NadD block 33.0, esBAF inh 75.4 (no result: SMARCA2 activ) | NadD inh conf inactive
CO[C@H]1CN(C)C(=O)c2cc(C#N)ccc2OC[C@H]2O[C@H](CC[C@H]2OC)CCN(C)C(=O)[C@@H]1C	none (no result: SMARCA2 activ, SKN-1 inh, NR3A LBD binder, NadD block, Vif inh)
C=CCOc1ccc(C2/C(=C(\O)c3ccc4c(c3)OCCO4)C(=O)C(=O)N2CCCN2CCOCC2)cc1 (stereo unspecified)	NadD block 44 | NadD inh conf inactive
C[C@H](CO)N1C[C@H](C)[C@H](CN(C)C(=O)Nc2ccc(C(F)(F)F)cc2)OCCCC[C@H](C)Oc2ccc(NC(=O)c3ccncc3)cc2C1=O	none (no result: SMARCA2 activ, SKN-1 inh, NR3A LBD binder, NadD block, Vif inh)
N#Cc1cc2cc3c(cc2nc1Cl)OCCO3	none (no result: NR3A LBD binder)
CN(C)S(=O)(=O)Oc1cccc(C(=O)Nc2ccc(Cl)cc2)c1	none
CC1Cc2ccccc2N1CC(=O)NC(=O)NCc1ccco1 (stereo unspecified)	NadD block 32 | NadD inh conf inactive
Oc1ccc(C[C@@H](CN2CCCC2CN2C(=S)NC[C@@H]2Cc2ccccc2)N2C[C@H](Cc3ccccc3)N(CC3CCCCC3)C2=S)cc1 (stereo partly specified)	NadD block 44 (no result: NR3A LBD binder, Vif inh, esBAF inh) | NadD inh conf inactive
Cc1c(C(=O)OCC(O)=C(C#N)c2nc3ccccc3[nH]2)oc2ccc(Br)cc12	NadD block 37 (no result: esBAF inh) | NadD inh conf inactive
C/C(=C\C(=O)c1ccc(C)cc1)NCc1ccc(F)cc1	none (no result: Vif inh)
COc1cc2c(cc1[N+](=O)[O-])-c1ccc([N+](=O)[O-])cc1C2	none (no result: NR3A LBD binder)
C[C@@H]1CN([C@@H](C)CO)C(=O)c2cccc(NC(=O)Nc3ccc4c(c3)OCO4)c2O[C@@H]1CN(C)S(=O)(=O)c1cccs1	none (no result: SMARCA2 activ, SKN-1 inh, NR3A LBD binder, NadD block, Vif inh)
CCn1c(SCC(=O)Nc2sc3c(c2C#N)CCCC3)nnc1-c1ccco1	none (no result: esBAF inh)
Cc1ccc(SCC(=O)Nc2cccc(C(=O)NC(C)(C)C)c2)cc1	none
CC(C)(C)OC(=O)NCc1ccc(NC(=O)c2nc[nH]c2C(=O)NCCN(CCNC(=O)c2[nH]cnc2C(=O)Nc2ccc(CNC(=O)OC(C)(C)C)cc2)CCNC(=O)c2[nH]cnc2C(=O)Nc2ccc(CNC(=O)OC(C)(C)C)cc2)cc1	NR3A LBD binder 10.6, NadD block 42.7 | NadD inh conf inactive
CC(=O)Nc1cccc(/C(C)=N/NC(=O)c2ccc(Cl)cc2Cl)c1	none (no result: esBAF inh)
CCC(=O)Nc1ccc2c(c1)C(=O)N(C)C[C@@H](OC)[C@@H](C)CN(Cc1nccs1)[C@@H](C)CO2	none (no result: SMARCA2 activ, SKN-1 inh, NR3A LBD binder, NadD block, Vif inh)
Cc1cccc(C)c1-n1nnnc1C(c1ccnc2ccccc12)N(C)Cc1ccc(Cl)c(Cl)c1 (stereo unspecified)	NadD block 29.3 (no result: NR3A LBD binder, Vif inh, esBAF inh) | NadD inh conf inactive
Cc1ccc(S(=O)(=O)N(C)C[C@@H]2Oc3ccc(NC(=O)NC4CCCCC4)cc3CC(=O)N([C@H](C)CO)C[C@@H]2C)cc1	none (no result: SMARCA2 activ, SKN-1 inh, NR3A LBD binder, NadD block, Vif inh)
O=C(COC(=O)c1c2c(nc3ccccc13)/C(=C/c1ccco1)CC2)NC1CCCC1	NadD block 52.3 (no result: esBAF inh) | NadD inh conf 64.0
COc1ccc(/C=N/N=C2/NC(=O)C(CC(=O)O)S2)cc1OS(=O)(=O)c1ccccc1 (stereo unspecified)	none
NC(=O)[C@H]1CC2(CC(c3cccc(NC(=O)CC(c4ccccc4)c4ccccc4)c3)=NO2)CN1C(=O)c1ccccc1C(=O)c1ccccc1 (stereo partly specified)	NadD block 44 | NadD inh conf inactive
COc1ccccc1NC(=O)C(=O)c1cn(CC(=O)N2CCOCC2)c2ccccc12	esBAF inh inconclusive
CCCCOc1ccc(OCCCN2CCOCC2)cc1	none
O=C(CSc1ccc(Br)c2cccc(Cl)c12)Nc1ccc(S(=O)(=O)Nc2nccs2)cc1	NR3A LBD binder 13, NadD block 71 | NadD inh conf 31
CC(C)C[C@H]1CNC(=S)N1C[C@H]1CCCN1C[C@H](Cc1ccccc1)N1C[C@H](Cc2ccc(O)cc2)N(CC2CCCCC2)C1=S	NadD block 35 (no result: NR3A LBD binder) | NadD inh conf inactive
C[C@H](CO)N1C[C@H](C)[C@H](CN(C)S(=O)(=O)c2ccc(F)cc2)Oc2c(NC(=O)Nc3cccc4ccccc34)cccc2C1=O	none (no result: SMARCA2 activ, SKN-1 inh, NR3A LBD binder, NadD block, Vif inh)
COc1ccc(CN(C)C[C@@H]2Oc3ccc(NC(=O)Nc4c(C)noc4C)cc3C(=O)N([C@@H](C)CO)C[C@H]2C)cc1	none (no result: SMARCA2 activ, SKN-1 inh, NR3A LBD binder, NadD block, Vif inh)
N#CCSc1nc2ccc(N3CCCCC3)cc2c(=O)n1Cc1ccccc1	NadD block 41.1 | NadD inh conf inactive
C[C@H]1CN([C@@H](C)CO)C(=O)Cc2cc(NC(=O)CCCCCC(=O)Nc3ccccc3N)ccc2O[C@H]1CN(C)S(=O)(=O)c1cn(C)cn1	none (no result: SMARCA2 activ, SKN-1 inh, NR3A LBD binder, NadD block, Vif inh)
C[C@@H]1CN([C@H](C)CO)C(=O)c2cc(-c3cccc(F)c3)cnc2O[C@@H]1CN(C)C(=O)C1CCC1	none (no result: SMARCA2 activ, SKN-1 inh, NR3A LBD binder, NadD block, Vif inh)
COC(=O)CCCC1=CC2=CC(=O)C(C)(OC(=O)CCc3ccccc3)C(=O)C2=CO1 (stereo unspecified)	SKN-1 inh 33, NadD block 41 (no result: SMARCA2 activ) | NadD inh conf 72
CC1CCCCC1NC(=O)COC(=O)c1c2c(nc3ccccc13)/C(=C/c1ccco1)CC2 (stereo unspecified)	NadD block 85.1 (no result: esBAF inh) | NadD inh conf inactive
C[C@@H]1CN([C@H](C)CO)C(=O)Cc2cc(NC(=O)C3CCCCC3)ccc2O[C@@H]1CN(C)C(=O)Nc1ccc2c(c1)OCO2	none (no result: SMARCA2 activ, SKN-1 inh, NR3A LBD binder, NadD block, Vif inh)
NC(=O)[C@H](Cc1cc2ccccc2s1)NC(=O)[C@@H]1CC2(CC(c3cccc(NC(=O)[C@@H]4CCC(=O)N4)c3)=NO2)CN1C(=O)/C=C/c1c(F)cccc1Cl (stereo partly specified)	NadD block 34.4 (no result: SMARCA2 activ) | NadD inh conf inactive
O=C(Nc1ccc(Nc2ccccc2)cc1)c1ccco1	esBAF inh inconclusive (no result: Vif inh)
C[C@H](CO)N1C[C@H](C)[C@@H](CN(C)C(=O)c2cccnc2)Oc2ncc(C#CCN(C)C)cc2C1=O	none (no result: SMARCA2 activ, SKN-1 inh, NR3A LBD binder, NadD block, Vif inh)

Source: PubChem
